# “And” between values parts separate entries of the source, which are not always exact repeats. Equal values may be shown once. Records with an inconclusive call do not appear. Where a call stands in place of a potency, no number is given. Where a structure was tested more than once in an assay, its records may differ in their call. The source made the active and inactive calls. Calls follow the shape of the dose curve; as a rule, active = well fitted activation curve with a large enough effect in the repeat runs; inconclusive = weak or mixed curves; inactive = flat fitted curve, though single readings scatter.
# Assay: A CellTox Green Cytotoxicity Assay to monitor cytotoxicity in HepG2 cells - 32 hour (AID 1224883); also: nearly all actives have a fitted effect of over 50% in size
# Conditions: CellTox Green fluorescence; series mostly up to 76.8 µM
# How it was run: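 Fluorescent DNA-binding dye, 600 HepG2 cells/well, 5 h preincubation then compound in DMSO; same plates read at 0–40 h, 37 C.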
# Potency is read from the fitted curve at half-maximal effect.
row,Structure (SMILES),Potency
1,COC(=O)Nc1nc2ccccc2[nH]1,6.17 µM (active) and inactive
2,CC(O)CN(CC(C)O)CC(C)O (centres undefined),inactive
3,CCCCSP(=O)(SCCCC)SCCCC,inactive
4,O=P(OCCCl)(OCCCl)OCCCl,inactive
5,CCOS(=O)(=O)OCC,inactive
6,CC(C)(O)C#N,inactive
7,CS(=O)(=O)NC(=O)c1cc(Oc2ccc(C(F)(F)F)cc2Cl)ccc1[N+](=O)[O-],inactive
8,Nc1ccc([N+](=O)[O-])cc1N,inactive
9,Oc1ccc(Cl)cc1Cc1ccccc1,inactive and 33.1 µM (active)
10,CCC1(c2ccc(N)cc2)CCC(=O)NC1=O (centres undefined),inactive
11,NC(=O)CN1CCCC1=O,inactive
12,COc1ccc(C=O)cc1OC,inactive
13,O=C(O)c1nn(Cc2ccc(Cl)cc2Cl)c2ccccc12,inactive and 95.2 nM (active)
14,Brc1ccc(Br)cc1,inactive
15,[CH3][Sn]([Cl])([Cl])[Cl],inactive
16,O=C1C(Cl)=C(Cl)C(=O)c2ccccc21,15.5 µM (active) and 4.9 µM (active)
17,N#Cc1nn(-c2c(Cl)cc(C(F)(F)F)cc2Cl)c(N)c1S(=O)C(F)(F)F (centres undefined),inactive
18,O=S(=O)(O)C(F)(F)C(F)(F)C(F)(F)C(F)(F)C(F)(F)C(F)(F)C(F)(F)C(F)(F)F,18.6 µM (active) and inactive
19,CCCCOCC1CO1 (centres undefined),inactive and 43.6 µM (active)
20,ClCC(Cl)CCl,inactive
21,O=C1Nc2ccc(Cl)cc2C(c2ccccc2)=NC1O (centres undefined),inactive
22,ClC(Cl)(Cl)Br,inactive
23,CC1=C(C(=O)Nc2ccccc2)SCCO1,inactive
24,Clc1ccccc1-c1nnc(-c2ccccc2Cl)nn1,inactive
25,CC1CC(=O)O1 (centres undefined),inactive
26,CCOP(=O)(OCC)OCC,inactive

# Assay: A CellTox Green Cytotoxicity Assay to monitor cytotoxicity in HEK293 cells - 8 hour (AID 1224884); also: nearly all actives have a fitted effect of over 35% in size
# Conditions: CellTox Green fluorescence; series mostly up to 76.8 µM
# How it was run: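 Homogeneous no-lysis format: HEK293 cell suspension mixed with CellTox Green reagent, seeded, incubated 5 h at 37 C/5% CO2, then dosed by pintool with compound in DMSO.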
row,Structure (SMILES),Potency
1,N#CCCCCC#N,inactive
2,COP(=S)(OC)Oc1ccc(S(=O)(=O)N(C)C)cc1,inactive
3,N#Cc1c(Cl)c(Cl)c(Cl)c(C#N)c1Cl,7.76 µM (active)
4,C[C@]12CC[C@H]3[C@@H](CCC4=CC(=O)CC[C@@H]43)[C@@H]1CC[C@@H]2O,inactive
5,COc1ccc(CO)cc1,inactive
6,CCC(=O)Nc1ccc(Cl)c(Cl)c1,inactive
7,NN=C(N)N,inactive
8,OC(c1ccc(Cl)cc1)(c1cncnc1)c1ccccc1Cl (centres undefined),inactive
9,Cl,inactive
10,CC(C)(c1ccccc1)c1ccc(O)c(C(C)(C)c2ccccc2)c1,inactive
11,CC(C)(c1ccccc1)c1ccc(O)cc1,8.64 µM (active) and 49 µM (active)
12,COP(=O)(NC(C)=O)SC (centres undefined),inactive
13,COC(=O)Nc1nc2ccccc2[nH]1,inactive
14,CC(O)CN(CC(C)O)CC(C)O (centres undefined),inactive
15,CCCCSP(=O)(SCCCC)SCCCC,inactive
16,O=P(OCCCl)(OCCCl)OCCCl,inactive
17,CCOS(=O)(=O)OCC,inactive
18,CC(C)(O)C#N,inactive
19,CS(=O)(=O)NC(=O)c1cc(Oc2ccc(C(F)(F)F)cc2Cl)ccc1[N+](=O)[O-],inactive

row,Structure (SMILES),Potency
1,Nc1ccc([N+](=O)[O-])cc1N,inactive
2,Oc1ccc(Cl)cc1Cc1ccccc1,inactive
3,CCC1(c2ccc(N)cc2)CCC(=O)NC1=O (centres undefined),inactive
4,NC(=O)CN1CCCC1=O,inactive
5,COc1ccc(C=O)cc1OC,inactive
6,O=C(O)c1nn(Cc2ccc(Cl)cc2Cl)c2ccccc12,inactive
7,Brc1ccc(Br)cc1,inactive
8,[CH3][Sn]([Cl])([Cl])[Cl],inactive
9,O=C1C(Cl)=C(Cl)C(=O)c2ccccc21,27.6 µM (active) and inactive
10,N#Cc1nn(-c2c(Cl)cc(C(F)(F)F)cc2Cl)c(N)c1S(=O)C(F)(F)F (centres undefined),inactive
11,O=S(=O)(O)C(F)(F)C(F)(F)C(F)(F)C(F)(F)C(F)(F)C(F)(F)C(F)(F)C(F)(F)F,37 µM (active) and inactive and 11 µM (active)
12,CCCCOCC1CO1 (centres undefined),inactive and 24.5 µM (active)
13,ClCC(Cl)CCl,inactive
14,O=C1Nc2ccc(Cl)cc2C(c2ccccc2)=NC1O (centres undefined),inactive
15,ClC(Cl)(Cl)Br,inactive
16,CC1=C(C(=O)Nc2ccccc2)SCCO1,inactive
17,Clc1ccccc1-c1nnc(-c2ccccc2Cl)nn1,inactive
18,CC1CC(=O)O1 (centres undefined),inactive
19,CCOP(=O)(OCC)OCC,inactive

# Reference: PubChem BioAssay (Tox21)
